Test results taken from article PMC13541613, “GHT-SELEX demonstrates unexpectedly high intrinsic sequence specificity and complex DNA binding of many human transcription factors”.

Key:
Assay in all cases: HT-SELEX; 20 mM HEPES pH 7, 140 mM KCl, 5 mM NaCl, 1 mM K2HPO4, 2 mM MgSO4, 100 uM EGTA, ZnSO4, 0.1% Tween20; room temperature, 1 h; high values mean tight binding
Details in all cases: protein: ivt; tags: eGFP (N-terminal); dsDNA, one strand shown
ZNF721 full-length = ZNF721 full-length (Homo sapiens, UniProt Q8TF20-2 1-923)
Sequence of ZNF721 full-length (Q8TF20 other isoform, or with tags, fused parts or gaps): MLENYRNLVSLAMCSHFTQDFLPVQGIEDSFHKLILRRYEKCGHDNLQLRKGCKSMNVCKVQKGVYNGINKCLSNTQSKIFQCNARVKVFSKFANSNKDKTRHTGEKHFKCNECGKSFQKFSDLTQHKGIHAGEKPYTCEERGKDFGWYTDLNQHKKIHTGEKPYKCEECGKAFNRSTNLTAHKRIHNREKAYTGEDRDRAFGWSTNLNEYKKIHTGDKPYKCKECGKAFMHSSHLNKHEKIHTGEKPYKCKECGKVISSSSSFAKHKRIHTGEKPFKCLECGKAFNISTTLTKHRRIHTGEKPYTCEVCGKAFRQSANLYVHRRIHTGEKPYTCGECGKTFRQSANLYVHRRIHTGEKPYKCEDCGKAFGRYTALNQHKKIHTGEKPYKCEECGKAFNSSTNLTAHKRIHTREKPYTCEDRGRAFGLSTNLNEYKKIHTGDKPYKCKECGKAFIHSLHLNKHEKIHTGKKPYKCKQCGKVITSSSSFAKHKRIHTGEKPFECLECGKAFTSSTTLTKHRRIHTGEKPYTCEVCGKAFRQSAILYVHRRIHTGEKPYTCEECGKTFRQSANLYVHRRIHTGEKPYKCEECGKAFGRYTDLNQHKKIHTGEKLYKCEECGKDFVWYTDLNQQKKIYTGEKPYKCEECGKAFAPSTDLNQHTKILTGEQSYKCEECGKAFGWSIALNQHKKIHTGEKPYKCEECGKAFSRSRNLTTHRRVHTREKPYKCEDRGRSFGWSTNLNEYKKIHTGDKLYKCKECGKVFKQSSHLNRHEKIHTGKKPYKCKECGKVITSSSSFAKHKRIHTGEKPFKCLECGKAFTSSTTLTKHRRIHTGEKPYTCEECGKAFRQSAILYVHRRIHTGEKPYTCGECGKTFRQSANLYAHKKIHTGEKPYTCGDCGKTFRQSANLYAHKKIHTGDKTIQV
In short: (§1)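 In HEPES/KCl low-stringency buffer with Tween20, a bead-immobilised tagged transcription factor (full-length or DNA-binding-domain fragment, from HEK293 lysate or cell-free extract) was incubated with a randomized 40-base DNA library for 1 h at room temperature. DNA retained after washing was heat-eluted, amplified by PCR over successive cycles and Illumina-sequenced, giving ~3 million 60 bp reads per sample. The reported binding signal, a relative k-mer count in those selected reads, rises with tighter binding.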

ZNF721 DBD1 = ZNF721 DBD1 (Homo sapiens, UniProt Q8TF20-2 29-461)
Sequence of ZNF721 DBD1 (Q8TF20 17-449): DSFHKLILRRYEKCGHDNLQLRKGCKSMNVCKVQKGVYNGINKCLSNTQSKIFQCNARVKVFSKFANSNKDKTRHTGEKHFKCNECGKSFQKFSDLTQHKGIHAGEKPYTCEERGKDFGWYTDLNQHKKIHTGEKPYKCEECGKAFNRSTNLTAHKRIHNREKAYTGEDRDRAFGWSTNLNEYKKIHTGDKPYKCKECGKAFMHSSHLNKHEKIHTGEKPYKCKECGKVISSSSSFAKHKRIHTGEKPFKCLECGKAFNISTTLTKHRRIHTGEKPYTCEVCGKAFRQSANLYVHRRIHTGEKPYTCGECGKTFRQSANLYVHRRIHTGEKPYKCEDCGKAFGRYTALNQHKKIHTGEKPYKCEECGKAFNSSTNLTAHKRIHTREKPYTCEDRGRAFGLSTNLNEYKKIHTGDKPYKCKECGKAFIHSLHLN
In short: as §1

ZNF721 DBD2 = ZNF721 DBD2 (Homo sapiens, UniProt Q8TF20-2 395-923)
Sequence of ZNF721 DBD2 (Q8TF20 383-911): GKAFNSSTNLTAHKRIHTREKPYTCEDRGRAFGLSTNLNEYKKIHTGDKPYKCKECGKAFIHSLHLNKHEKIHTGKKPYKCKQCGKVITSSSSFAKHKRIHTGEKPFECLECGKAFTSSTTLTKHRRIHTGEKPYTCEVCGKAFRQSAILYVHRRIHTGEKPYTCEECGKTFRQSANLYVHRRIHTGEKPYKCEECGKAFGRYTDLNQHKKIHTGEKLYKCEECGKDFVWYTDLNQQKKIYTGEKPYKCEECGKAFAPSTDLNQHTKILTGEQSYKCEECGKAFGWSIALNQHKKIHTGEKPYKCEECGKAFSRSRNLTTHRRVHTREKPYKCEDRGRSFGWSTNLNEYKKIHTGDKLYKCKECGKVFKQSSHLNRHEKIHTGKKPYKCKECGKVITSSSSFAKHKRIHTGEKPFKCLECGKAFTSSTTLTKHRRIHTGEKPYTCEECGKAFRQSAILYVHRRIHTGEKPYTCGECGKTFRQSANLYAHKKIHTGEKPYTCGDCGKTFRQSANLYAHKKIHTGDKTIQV
In short: as §1

Row | Sequence | binding signal (ZNF721 full-length) | binding signal (ZNF721 DBD1) | binding signal (ZNF721 DBD2)
1 | CACCCCCGCC | 0.193 relative 10-mer count | 0.00683 relative 10-mer count | 0.00288 relative 10-mer count
2 | CACCTCCCCA | 0.115 relative 10-mer count | 0.00505 relative 10-mer count | 0.00348 relative 10-mer count
3 | CCCCCTTCCC | 0.122 relative 10-mer count | 0.00537 relative 10-mer count | 0.00264 relative 10-mer count
4 | AAAAAAAGAG | 0.126 relative 10-mer count | 0.00949 relative 10-mer count | 0.0578 relative 10-mer count
5 | CCCCCGCCTC | 0.119 relative 10-mer count | 0.00509 relative 10-mer count | 0.0036 relative 10-mer count
6 | ACCCACCCAC | 0.196 relative 10-mer count | 0.00922 relative 10-mer count | 0.00887 relative 10-mer count
7 | CAAACAAGCA | 0.102 relative 10-mer count | 0.00362 relative 10-mer count | 0.063 relative 10-mer count
8 | ACAAAAAACA | 0.143 relative 10-mer count | 0.00197 relative 10-mer count | 0.172 relative 10-mer count
9 | CCCACCGCCA | 0.13 relative 10-mer count | 0.00422 relative 10-mer count | 0.00563 relative 10-mer count
10 | CCACCGCCAC | 0.12 relative 10-mer count | 0.00394 relative 10-mer count | 0.00599 relative 10-mer count
11 | CCCACCCCCC | 0.427 relative 10-mer count | 0.0183 relative 10-mer count | 0.00384 relative 10-mer count
12 | CCCACCCCTC | 0.188 relative 10-mer count | 0.01 relative 10-mer count | 0.00527 relative 10-mer count
13 | GGGTGGGGCA | 0.104 relative 10-mer count | 0.00344 relative 10-mer count | 0.00216 relative 10-mer count
14 | CCCACGCCCC | 0.233 relative 10-mer count | 0.00729 relative 10-mer count | 0.00384 relative 10-mer count
15 | CCCCCAACCC | 0.233 relative 10-mer count | 0.00775 relative 10-mer count | 0.00168 relative 10-mer count
16 | CCCAACCACC | 0.17 relative 10-mer count | 0.00752 relative 10-mer count | 0.00539 relative 10-mer count
17 | ACCCCACCAC | 0.199 relative 10-mer count | 0.00738 relative 10-mer count | 0.00407 relative 10-mer count
18 | CCACCCCGAC | 0.136 relative 10-mer count | 0.00404 relative 10-mer count | 0.0024 relative 10-mer count
19 | CCCCCTCCCA | 0.157 relative 10-mer count | 0.00784 relative 10-mer count | 0.00455 relative 10-mer count
20 | GCCCCACCAC | 0.137 relative 10-mer count | 0.00555 relative 10-mer count | 0.00743 relative 10-mer count

Row | Sequence | binding signal (ZNF721 full-length) | binding signal (ZNF721 DBD1) | binding signal (ZNF721 DBD2)
21 | CCACCCACAC | 0.152 relative 10-mer count | 0.00734 relative 10-mer count | 0.00635 relative 10-mer count
22 | ATCCCCACCC | 0.114 relative 10-mer count | 0.00459 relative 10-mer count | 0.00515 relative 10-mer count
23 | AAAAAAGCAC | 0.158 relative 10-mer count | 0.0181 relative 10-mer count | 0.0367 relative 10-mer count
24 | GCCCCCCTCC | 0.128 relative 10-mer count | 0.00527 relative 10-mer count | 0.00264 relative 10-mer count
25 | CGTCCCACCC | 0.127 relative 10-mer count | 0.00495 relative 10-mer count | 0.00204 relative 10-mer count
26 | AACAAGCAGT | 0.128 relative 10-mer count | 0.017 relative 10-mer count | 0.0905 relative 10-mer count
27 | GAAGCGTACC | 0.104 relative 10-mer count | 0.0792 relative 10-mer count | 0.0018 relative 10-mer count
28 | CCTCCACCCA | 0.111 relative 10-mer count | 0.00505 relative 10-mer count | 0.00527 relative 10-mer count
29 | ACAAAAAAGC | 0.187 relative 10-mer count | 0.0198 relative 10-mer count | 0.0647 relative 10-mer count
30 | CACCGCCCAC | 0.123 relative 10-mer count | 0.00482 relative 10-mer count | 0.00372 relative 10-mer count
31 | CGCTTTTTTC | 0.258 relative 10-mer count | 0.0622 relative 10-mer count | 0.0303 relative 10-mer count
32 | CTCCCCCTCC | 0.14 relative 10-mer count | 0.00784 relative 10-mer count | 0.00324 relative 10-mer count
33 | GGGGCGGGGA | 0.131 relative 10-mer count | 0.00633 relative 10-mer count | 0.00264 relative 10-mer count
34 | AAAAAGCAGC | 0.557 relative 10-mer count | 0.00835 relative 10-mer count | 0.477 relative 10-mer count
35 | ACCCCACCTC | 0.104 relative 10-mer count | 0.00527 relative 10-mer count | 0.0024 relative 10-mer count
36 | CCCTCCCCCG | 0.145 relative 10-mer count | 0.00555 relative 10-mer count | 0.00467 relative 10-mer count
37 | AGCGTACCCA | 0.188 relative 10-mer count | 0.0311 relative 10-mer count | 0.162 relative 10-mer count
38 | AAAGCAGCCC | 0.134 relative 10-mer count | 0.00225 relative 10-mer count | 0.133 relative 10-mer count
39 | AAAAGCGTAC | 0.118 relative 10-mer count | 0.0294 relative 10-mer count | 0.0176 relative 10-mer count
40 | AAGCAGCATG | 0.115 relative 10-mer count | 0.0017 relative 10-mer count | 0.137 relative 10-mer count

Row | Sequence | binding signal (ZNF721 full-length) | binding signal (ZNF721 DBD1) | binding signal (ZNF721 DBD2)
41 | ACCTCCCACC | 0.113 relative 10-mer count | 0.00578 relative 10-mer count | 0.00348 relative 10-mer count
42 | AAAAAGCGTA | 0.178 relative 10-mer count | 0.0453 relative 10-mer count | 0.0266 relative 10-mer count
43 | CACCCCCAAC | 0.118 relative 10-mer count | 0.00514 relative 10-mer count | 0.0114 relative 10-mer count
44 | CCACAAAAAA | 0.125 relative 10-mer count | 0.00615 relative 10-mer count | 0.0663 relative 10-mer count
45 | CCCCCGACCC | 0.181 relative 10-mer count | 0.00587 relative 10-mer count | 0.0018 relative 10-mer count
46 | CCGACCACCC | 0.119 relative 10-mer count | 0.00495 relative 10-mer count | 0.00443 relative 10-mer count
47 | CCCTCGCCCC | 0.167 relative 10-mer count | 0.00702 relative 10-mer count | 0.00336 relative 10-mer count
48 | CCGCCCCACC | 0.257 relative 10-mer count | 0.00894 relative 10-mer count | 0.00407 relative 10-mer count
49 | CCCTCCCCCC | 0.342 relative 10-mer count | 0.0158 relative 10-mer count | 0.00515 relative 10-mer count
50 | GCCCTCCCCC | 0.163 relative 10-mer count | 0.00716 relative 10-mer count | 0.00911 relative 10-mer count
51 | GCCCCACCGC | 0.104 relative 10-mer count | 0.00271 relative 10-mer count | 0.00407 relative 10-mer count
52 | CGACCCCCCC | 0.113 relative 10-mer count | 0.00427 relative 10-mer count | 0.0018 relative 10-mer count
53 | CCGCCCCCTC | 0.128 relative 10-mer count | 0.00573 relative 10-mer count | 0.00324 relative 10-mer count
54 | ACCCCTCCCC | 0.189 relative 10-mer count | 0.00688 relative 10-mer count | 0.00216 relative 10-mer count
55 | CCCCGCGCCC | 0.138 relative 10-mer count | 0.00482 relative 10-mer count | 0.00228 relative 10-mer count
56 | CCACCCGCCC | 0.235 relative 10-mer count | 0.00922 relative 10-mer count | 0.00443 relative 10-mer count
57 | CCCTCCCCCA | 0.192 relative 10-mer count | 0.00881 relative 10-mer count | 0.00839 relative 10-mer count
58 | CTCCCCCACC | 0.191 relative 10-mer count | 0.0104 relative 10-mer count | 0.00348 relative 10-mer count
59 | AAAAAGCGTC | 0.108 relative 10-mer count | 0.0239 relative 10-mer count | 0.0102 relative 10-mer count
60 | CCCCGCCCCA | 0.196 relative 10-mer count | 0.0067 relative 10-mer count | 0.00228 relative 10-mer count
